Drawing on PubChem BioAssay (NCI), this text covers growth for 40 compounds.

SMILES strings stand for the structures. Where “and” joins values, the source holds several entries; their conditions need not be identical. Identical values can stand only once. Compounds without any hit were thinned out: in the full panel of roughly 83,000, 20% have a hit.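 Cell lines were cultured in 96-well plates, exposed to a single compound concentration, and assessed for percent growth 48 hours later.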 Calls of active or inactive are those of the source.

The subject of the assay is COLO 205 colon. The assay can be described thus: NCI-60 one-dose screen, 48 h (100 = growth as untreated, 0 = no growth, -100 = all killed). As to conditions: 10 µM unless noted. The method, then:
Cells are grown in 96 well plates and exposed to the test compound for 48 hours. Compounds are tested at a single concentration, which is 10^-5 M for most compounds. The reported endpoint is percent growth (GI% or GIPRCNT), where numbers from 0 - 100% represent growth inhibition, and numbers from -100% - 0 represent cell death. For example, a value of 40 represents 60% growth inhibition. A value of 0 means no net growth occurred over the course of the experiment. A value of -40 indicates 40% of cells at the beginning of the experiment died by the end of the experiment. A value of -100 means all cells are dead at the end of the experiment.
NCI-60 Human Tumor Cell Lines Screen was performed using the standard one-dose NCI protocol, which is described in more detail at https://dtp.cancer.gov/discovery_development/nci-60/default.htm.
Compounds with GIPRCNT values below 10 were considered active. Activity score was based on GIPRCNT using the following formula: […]
Score is 0 for GIPRCNT values of 100 or above, 50 for GIPRCNT values of 0, and 100 for GIPRCNT values of -100.
On to `c1ccc(CNCCNCc2ccccc2)cc1`, for which the growth was 109% (inactive).

In the case of `Cl`, the growth was 115% (inactive).

`CCc1cc(C)cc(O)c1`: the growth is 116% (inactive).

For the compound `CCCCNc1ccc(Nc2ccccc2)cc1`, the growth is 85% (inactive).

Regarding `O=C1OC(C(O)C(O)CO)C(O)=C1O` (stereo not given), the growth is 101% (inactive) and 96.9% (inactive).

Turning to `COc1ccc(N/C=C/C2=[N+](C)c3ccccc3C2(C)C)c(OC)c1`, the growth is 99.5% (inactive).

As to `Nc1ncnc2c1ncn2C1OC(COP(=O)(O)O)C(O)C1O` (stereo not given), the growth is 130% (inactive).

`O=CN1CCCCC1`: the growth was 136% (inactive).

With `Brc1ccc(SSc2ccc(Br)cc2)cc1`, the growth is 90.6% (inactive).

Consider `CC(=O)OCC1OC(OC(C)=O)C(OC(C)=O)C(OC(C)=O)C1OC(C)=O` (stereo not given), for which the growth is 104% (inactive) and 107% (inactive).

Consider `CC1CCC2(C(=O)O)CCC3(C)C(=CCC4C5(C)CCC(O)C(C)(C)C5CCC43C)C2C1C` (stereo not given), for which the growth is 78.5% (inactive) and 110% (inactive).

As for `O=c1[nH]cnc2c1ncn2C1OC(CO)C(O)C1O` (stereo not given), the growth was 114% (inactive) and 118% (inactive) and 113% (inactive).

On to `O=[N+]([O-])c1cccc(SSc2cccc([N+](=O)[O-])c2)c1`, for which the growth is 82.1% (inactive).

Consider `CCCCCCCCCCNC(=O)CI`, for which the growth was -20% (active).

For the compound `Fc1ccc([I+]c2ccc(F)cc2)cc1`, the growth is 62.2% (inactive).

As to `Oc1ccc(Cc2ccccc2Cl)c(O)c1`, the growth was 106% (inactive).

For `O=C(O)CCCl`, the growth was 119% (inactive).

Take `NC1CCC(C(=O)O)CC1` (stereo not given): the growth was 105% (inactive) and 107% (inactive).

In the case of `c1ccc(-c2nc3ccccc3s2)cc1`, the growth was 110% (inactive).

Turning to `CC(C)NC(=O)N/C=C(\C#N)C(N)=O`, the growth was 103% (inactive).

`c1ccc2c(c1)OC1OC2Oc2ccccc21`: the growth is 107% (inactive).

In the case of `C#CCOC(=O)Nc1ccccc1`, the growth was 106% (inactive).

Regarding `OCC1OC(O)C(O)C(O)C1O` (stereo not given), the growth was 108% (inactive).

On to `NC(Cc1c[nH]c2ccccc12)C(=O)O` (stereo not given), for which the growth is 117% (inactive) and 103% (inactive).

Consider `COc1ccc2cc1Oc1ccc(cc1)C[C@H]1c3cc(c(OC)cc3CCN1C)Oc1c(OC)c(OC)cc3c1[C@H](C2)N(C)CC3`, for which the growth is 44.8% (inactive).

Turning to `CC(C)C(C)(C)c1ccc(O)cc1`, the growth is 108% (inactive).

As for `NN1CCOC(c2ccccc2)C1` (stereo not given), the growth is 107% (inactive).

Regarding `Cc1cc(-c2cc(C)c(O)c(C)c2)cc(C)c1O`, the growth was 115% (inactive).

For `N#CC(C#N)N=Nc1ccc(Cl)cc1`, the growth was -33.9% (active).

Turning to `O=C(Cc1ccccc1)c1ccc(O)c(Cl)c1`, the growth is 55.4% (inactive).

`CC(=O)Nc1ccc(S(N)(=O)=O)cc1`: the growth is 99.7% (inactive) and 102% (inactive).

As to `Cc1cc(-c2ccc(N=Nc3ccc4c(S(=O)(=O)O)cc(S(=O)(=O)O)c(N)c4c3O)c(C)c2)ccc1N=Nc1ccc2c(S(=O)(=O)O)cc(S(=O)(=O)O)c(N)c2c1O`, the growth is 111% (inactive).

Turning to `O=C(CO)C(O)C(O)C(O)C(O)CO` (stereo not given), the growth is 107% (inactive) and 103% (inactive).

With `CC(C)(O)C(=O)O`, the growth is 104% (inactive).

As to `O=C1C=C(Nc2ccccc2)c2ccccc2C1=O`, the growth is 108% (inactive) and 91.9% (inactive).

As for `CCOC(=O)c1c(C)cc(=O)oc1C`, the growth was 116% (inactive).

For the compound `Cc1ccc(S(=O)(=O)c2ccccc2)cc1`, the growth was 18.4% (inactive).

For `COc1ccc(Nc2ccc3ccccc3c2)cc1`, the growth is 94% (inactive).

For the compound `OC1COC(OCc2ccccc2)C(O)C1O` (stereo not given), the growth was 115% (inactive).

Consider `OCCN1CCCCCCC1`, for which the growth was 104% (inactive).
